# Measurements reported in PubChem BioAssay (NCATS).
# Records with an inconclusive call do not appear. Unmarked numbers belong to inactive results. Calls of active or inactive are those of the source. Calls come from the whole dose curve; as a rule, active = well fitted inhibition curve with a large enough effect; inconclusive = small, poorly fitted or top-dose-only effect; inactive = flat fitted curve, though single readings scatter.
# Test system: CP237
# Experiment: qHTS profiling for inhibitors of Plasmodium falciparum proliferation (AID 504749);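 note: 0% = DMSO vehicle and full inhibition = artemisinin control; nearly all actives have a fitted effect of over 60% in size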
# Conditions: P. falciparum in erythrocytes, SYBR Green DNA, 72 h; series mostly up to 28.7 µM; activity, negative = inhibition: at the top concentration
# Method in brief: (§1)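 P. falciparum-infected erythrocytes (0.3% parasitemia, 2.5% hematocrit final) were exposed to compounds for 72 h at 37 C in 5% CO2, then lysed with SYBR Green buffer overnight at room temperature; parasite DNA fluorescence was normalized to artemisinin and DMSO controls.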
SMILES,"activity, negative = inhibition [%]",Potency
CCCOC(=O)c1ccccc1,1.34,–
CC12CCC(CC1)C(C)(C)O2,0.515,–
CC(=O)Nc1ccc(/C=N/NC(N)=S)cc1,–,inactive
CC(C)(C)NCC(O)COc1ccc(NC(=O)NC2CCCCC2)cc1 (stereo not drawn),-19.9,–
O=C1OC(OC(=O)c2cccnc2Nc2cccc(C(F)(F)F)c2)c2ccccc21 (stereo not drawn),5.19,–
O=C1NS(=O)(=O)c2ccccc21,2.33,–

# Test system: CP238
# Experiment: as above
# Conditions: P. falciparum in erythrocytes, SYBR Green DNA, 72 h; series mostly up to 28.7 µM; activity, negative = inhibition: at the top concentration
# Method in brief: as §1
SMILES,Potency,"activity, negative = inhibition"
NC(=O)NNc1ccccc1,inactive,–
O=C(O)[C@@H]1CSCN1,–,11.4%
COc1ccc2c(c1)C(=O)N(CCc1ccc(S(=O)(=O)NC(=O)NC3CCCCC3)cc1)C(=O)C2(C)C,–,-1.69% [at 12.8 µM]
CCCc1c(OCCCCc2nn[nH]n2)ccc(C(C)=O)c1O,–,-11.5%
CCn1cc(C(=O)O)c(=O)c2cnc(N3CCNCC3)nc21,–,0.446% [at 12.8 µM]
O=C(O)COc1nn(Cc2ccccc2)c2ccccc12,–,6.04%
O=C1O[C@H]([C@@H](O)CO)C(O)=C1O,–,6.31%
O=S(=O)(O)c1cc(I)c(O)c2ncccc12,–,2.64%
CC1=C(CC(=O)O)c2cc(F)ccc2/C1=C\c1ccc(S(C)=O)cc1 (stereo not drawn),–,0.172%
CCOC(=O)c1ccc(O)cc1,–,2.01%
O=C(O)c1ccccn1,–,-1.41%
Cc1cc(O)cc2c1O[C@](C)(CCC[C@H](C)CCC[C@H](C)CCCC(C)C)CC2,–,-1.42%
NCC(=O)CCC(=O)O,–,-0.98%
CC(C)(C)C(=O)NCCCC(=O)O,–,7.09%
COc1cc2[nH]c(=O)[nH]c(=O)c2cc1OC,–,-2.63% [at 12.8 µM]
CCC(=O)Nc1ccc(O)cc1,–,-9.03%

SMILES,Potency,"activity, negative = inhibition"
COc1ccc(Cl)cc1C(=O)NCCc1ccc(S(=O)(=O)NC(=O)NC2CCCCC2)cc1,–,-2.17%
O=C1NC(=O)[C@@]2(CCOc3ccc(F)cc32)N1,–,9.8%
O=Cc1ccccc1C=O,–,4.78%
CC(O)CN(CCN(CC(C)O)CC(C)O)CC(C)O (stereo not drawn),–,5.65%
Cc1ccc(C(C)C)cc2c(C)ccc1-2,–,-3.95%
Nc1nc2c(ncn2CCC(CO)CO)c(=O)[nH]1,–,10.6%
NCCNCCNCCN,–,17.6%
CC1(C)OC(=O)NC1=O,–,5.9%
CCCCN(CCCC)CCCOC(=O)c1ccc(N)cc1,–,-12.2% [at 12.8 µM]
O=C1c2c(O)cccc2Cc2cccc(O)c21,–,4.8%
CCCOC(=O)c1ccccc1,–,1.96%
CC12CCC(CC1)C(C)(C)O2,–,4.72%
CC(=O)Nc1ccc(/C=N/NC(N)=S)cc1,inactive,–
CC(C)(C)NCC(O)COc1ccc(NC(=O)NC2CCCCC2)cc1 (stereo not drawn),–,-17.9%
O=C1OC(OC(=O)c2cccnc2Nc2cccc(C(F)(F)F)c2)c2ccccc21 (stereo not drawn),–,6.22%
O=C1NS(=O)(=O)c2ccccc21,–,9.59%
